# Compounds with a hit are over-represented: about 3.1% of the library has one in this group of screens.
# pPAFAH FP inh: inhibitors of human plasma PAF acetylhydrolase (pPAFAH); Q13093; recombinant pPAFAH, FP-rhodamine probe fluorescence polarization; inhibition, % at 3.39 µM; hit rate 1.5% among 330,000; AID 463082;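 active means inhibition above the mean inhibition across the screen plus 3 SD, cut at about 25% in these data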;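 further: inhibitors block binding of the rhodamine activity-based probe so polarization drops; 0% = enzyme with DMSO and 100% = wells lacking pPAFAH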
# PAFAH1B3 FP inh: PAFAH1B3 (human) inhibition. Q15102. recombinant PAFAH1B3, FP-rhodamine probe, fluorescence polarization. inhibition, % at 3.39 µM. hit rate 0.28% among 340,000. AID 492972;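 active means inhibition above the screen-wide average of all tested compounds plus 3 SD, cut at about 25% in these data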;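 further: 0% = enzyme with DMSO only and 100% = wells lacking PAFAH1B3 protein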
# Target sequence (Q15102 whole entry, looked up): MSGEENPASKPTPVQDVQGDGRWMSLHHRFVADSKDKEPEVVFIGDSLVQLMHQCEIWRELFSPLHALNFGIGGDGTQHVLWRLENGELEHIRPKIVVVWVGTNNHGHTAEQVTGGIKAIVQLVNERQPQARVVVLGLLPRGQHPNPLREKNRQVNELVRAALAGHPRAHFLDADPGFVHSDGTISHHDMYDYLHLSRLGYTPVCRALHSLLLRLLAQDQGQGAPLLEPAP
# PAFAH2 FP inh: PAFAH2 (human) inhibition; Q99487; inhibition, % at 3.39 µM; hit rate 0.99% among 340,000; recombinant PAFAH2, FP-rhodamine activity probe, fluorescence polarization; AID 492956;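 active means inhibition above the mean over all tested compounds plus 3 SD, cut at about 30% in these data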;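 further: inhibitors block probe labeling of enzyme so polarization drops; 0% = enzyme with DMSO and 100% = wells lacking PAFAH2 protein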
# E coli Lon inh: inhibits E. coli Lon protease; purified E. coli Lon protease, fluorescence polarization; hit rate 0.42% among 360,000; P0A9M0; inhibition, % at 7.94 µM; in the data active means inhibition above about 13%, passing the limit was not always enough;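 further: 0% = enzyme with probe and DMSO and 100% = no enzyme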
# PAFAH1B2 inh: inhibitors of human PAFAH1B2 | P68402 | recombinant PAFAH1B2, FP-rhodamine activity probe, fluorescence polarization | inhibition, % at 3.39 µM | hit rate 1.2% among 340,000 | AID 492953;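 active means inhibition above the mean of all tested compounds plus 3 SD, cut at about 24% in these data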;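 further: 0% = enzyme with DMSO and 100% = wells lacking PAFAH1B2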
# Target sequence (P68402 whole entry, looked up): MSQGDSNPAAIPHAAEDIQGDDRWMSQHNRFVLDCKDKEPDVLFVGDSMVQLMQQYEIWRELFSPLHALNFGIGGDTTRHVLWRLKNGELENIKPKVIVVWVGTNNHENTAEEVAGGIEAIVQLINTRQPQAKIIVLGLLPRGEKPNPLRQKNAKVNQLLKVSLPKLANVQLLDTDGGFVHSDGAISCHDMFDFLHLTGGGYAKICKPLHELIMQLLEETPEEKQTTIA
# Rin1-Abl PPI inh: blocks binding of human Rin1 to Abl. P00519+Q13671. inhibition, % at 7.35 µM. TR-FRET Rin1/Abl binding, biochemical. hit rate 0.4% among 360,000; in the data active means inhibition above about 5%, passing the limit was not always enough
# PAFAH1B3 conf FP: PAFAH1B3 (human) inhibition, confirmed. shares compounds with PAFAH1B3 FP inh. recombinant PAFAH1B3, FP-Rh activity-based probe, fluorescence polarization. inhibition, % at 3.39 µM. hit rate 30% among 390. AID 493032;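 active means average inhibition over triplicate runs above the hit cutoff set in the earlier primary screen, cut at about 25% in these data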;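 further: 0% = enzyme with DMSO and 100% = wells lacking PAFAH1B3 protein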
# Rin1-Abl confirm: confirmation of inhibitors of human Rin1-Abl interaction; inhibition, % at 7.35 µM; TR-FRET Rin1-Abl binding, purified proteins; shares compounds with Rin1-Abl PPI inh; hit rate 49% among 1,300
# GFP quencher: GFP fluorescence interference artifact; shares compounds with Rin1-Abl PPI inh; inhibitors/quenchers counterscreen; inhibition, % at 6.75 µM; hit rate 8.5% among 1,300;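 further: ABL1-eGFP fusion protein alone without its partner RIN1-SBP; 0% = protein with vehicle and 100% = wells lacking protein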
# eLon confirm: E. coli Lon inhibition confirmation; shares compounds with E coli Lon inh; purified E. coli Lon, fluorescence polarization; inhibition, % at 7.94 µM; hit rate 31% among 1,400; AID 602230; in the data active means inhibition above about 16%;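 further: 0% = enzyme with probe and DMSO and 100% = no enzyme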
# Numbers without * were called inactive; / = not tested or not shown. Unless noted, no stated cut-off is given here; in the data, active means inhibition above about 6.5%; inactive means the rest.
SMILES,pPAFAH FP inh,PAFAH1B3 FP inh,PAFAH2 FP inh,E coli Lon inh,PAFAH1B2 inh,Rin1-Abl PPI inh,Rin1-Abl confirm,GFP quencher,others
CC(C)CN1C(=O)NC(NS(=O)(=O)c2ccc(N)cc2)(C(F)(F)F)C1=O (configuration not stated),0,1,-1,-1,1,6.7*,0,0,
COC(=O)c1c(C(=O)OC)c(-c2ccccc2)n2c1CCC2,1,-4,1,2,2,-3,/,/,
O=C1CCCC2=C1C1(O)C(=O)c3ccccc3C1(O)O2 (configuration not stated),-2,5,-1,-5,6,19*,9.1*,-2,
CC1(C)Cc2nc3nc(SCC(=O)NCCc4ccccc4)n(-c4ccccc4)c(=O)c3cc2CO1,-4,3,-5,4,13,8.2*,6,2,
Cc1ccc(S(=O)(=O)N2CCCCC2)cc1NC(=O)COC(=O)c1cc[n+]([O-])cc1,-1,12,-1,-9,3,-1,/,/,
CC1C=CCC2C(=O)N(c3cccc(C(=O)NCc4ccccc4)c3)C(=O)C12 (configuration not stated),5,6,10,1,5,7.8*,-2,0,
COc1ccccc1Nc1ccc(Nc2ccccc2OC)nn1,4,-1,-2,-10,6,-2,/,/,
Cc1ccc(NCc2ccccc2O)cc1,4,1,-2,3,4,0,/,/,
Cc1c(C(=O)NCc2ccccc2C(F)(F)F)sc(=O)n1Cc1ccc2c(c1)OCO2,/,/,/,0,/,1,/,/,
O=C(COC(=O)c1cc(-c2cccc3ccccc23)nc2ccccc12)NC1CCS(=O)(=O)C1 (configuration not stated),15,29*,25,178*,21,-28,/,/,PAFAH1B3 conf FP=14;eLon confirm=15
O=C(NC1CCCCCCC1)c1c(O)c2ccccc2[nH]c1=O,1,-1,3,-2,3,2,/,/,
COc1cc(NCCCC(C)N)c2ncccc2c1 (configuration not stated),/,53*,24,44*,18,-1,/,/,PAFAH1B3 conf FP=7;eLon confirm=4
O=C1CC(C(=O)Nc2ccccc2)C2(CCCC2)O1 (configuration not stated),-1,-6,6,-2,2,7.7*,-2,-1,
CCOC(=O)c1c(C)oc2c1c(C=NCCO)c(O)c1ccccc12,/,30*,9,25*,7,-4,/,/,PAFAH1B3 conf FP=12;eLon confirm=20*
CCN(CC)c1ccc2cc(C(=O)NNC(=O)c3ccc(S(=O)(=O)N4CCCCC4)cc3)c(=O)oc2c1,6,11,4,-51,2,4.7*,-1,-1,
OC(c1ccc(-c2ccccc2)cc1)c1ncc(-c2ccc(F)cc2)[nH]1 (configuration not stated),/,/,/,-3,/,0,/,/,
C=Cc1ccc(Cn2c(=O)n(CCCOC)c(=O)c3sccc32)cc1,-5,1,-5,6,-5,0,/,/,
Cc1ccc(S(=O)(=O)CCC(=O)OCC(=O)NC2CCS(=O)(=O)C2)cc1 (configuration not stated),4,8,0,4,2,1,/,/,
COc1cc(CN2C[C@@H](CO)O[C@@H](n3cnc4c(NCc5ccc(F)cc5)ncnc43)C2)cc(OC)c1OC,/,/,/,0,/,11*,6.5*,-3,
Cc1ccc(CNc2ccc(O)cc2)cc1,/,39*,22,20*,18,5,/,/,PAFAH1B3 conf FP=10;eLon confirm=-25
O=C1/C(=C\c2ccc([N+](=O)[O-])cc2)CCc2ccccc21,-2,-6,7,-9,1,18*,-1,-1,
CC(C)(C)OC(=O)C[C@@H]1C/C=C\C[C@H](CC(=O)N(CCO)Cc2ccccc2)C(=O)N[C@H](C(C)(C)C)COC1=O,-6,16,10,-7,2,0,/,/,
O=C(Nc1nc(-c2ccco2)c(-c2ccco2)s1)c1ccc(F)cc1F,/,5,3,-27,1,6,/,/,
CC(=O)Nc1cccc(-c2nc3ccccc3c(=O)o2)c1,-4,8,-3,-10,1,1,/,/,
Cc1[nH][nH]c(=O)c1C(c1ccc(-c2ccc(Cl)c(Cl)c2)o1)c1c(C)[nH][nH]c1=O,22,7,15,-6,3,13*,4,6,
SMILES,pPAFAH FP inh,PAFAH1B3 FP inh,PAFAH2 FP inh,E coli Lon inh,PAFAH1B2 inh,Rin1-Abl PPI inh,Rin1-Abl confirm,GFP quencher,others
CCOC(=O)[C@]12CCCC=C1N(Cc1ccco1)C(=O)[C@H](CC(=O)N1CCCCC1)C2,/,/,/,-1,/,/,/,/,
Cc1noc(C)c1C(=O)N(C)CC(=O)Nc1ccc(F)c(F)c1F,2,1,5,-8,0,-1,/,/,
OCCNc1ncnc2c1ncn2[C@H]1CN(Cc2ccc(Cl)cc2)C[C@@H](CO)O1,/,/,/,-9,/,7.2*,5,0,
CN(C)S(=O)(=O)c1ccc(C(=O)OC2CCOC2=O)cc1 (configuration not stated),-11,6,-5,-14,5,6.9*,1,-2,
CSc1nc2nccc(-c3ccc(-c4ccccc4)cc3)n2n1,4,3,3,-14,0,0,/,/,
CCCC1NC(=O)c2cccnc2-n2c1nc1cc(C)cc(C)c1c2=O (configuration not stated),/,/,/,-1,/,-1,/,/,
COc1cc(OC)cc(-c2c(-c3cccs3)c3cc(-c4ccc(SC)cc4)ccc3n2C)c1,14,3,-1,2,-5,-3,/,/,
COc1ccc(/C=C/CN2CCC(Oc3ccc(C(=O)N4CCCCC4)cc3)CC2)cc1,3,2,-5,0,3,7.2*,3,-1,
Nc1cnccc1C(=O)O,18,28*,16,131*,13,0,/,/,PAFAH1B3 conf FP=19;eLon confirm=80*

# Screening data from PubChem.
